# The supplement of paper PMC6522484
# ± gives the standard deviation of the averaged measurements.
# Key:
# [1] = test system: DLD1; experiment: cell viability (CellTiter-Glo) relative to plate median (fraction of plate median); higher = more viable cells; conditions: 10 µM, treatment time 24 h
# Outline: (§1)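 Colorectal cancer cell lines stably transduced with lentiviral TCF/Wnt firefly luciferase reporters (7TFP or TCF4/Wnt) were seeded in 384-well plates. 24 h later they received kinase inhibitor library compounds at a final 10 µM for 24 h. Parallel plates were read for firefly luciferase or CellTiterGlo luminescence on a Tecan F500 reader. Each well's signal was normalised to the plate median (webcellHTS2, additive, no log transformation), and the mean of two independent replicates is reported.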
# [2] = test system: HCT116; experiment: as above; conditions: 10 µM; treatment time 24 h; reporter: TCF4/Wnt
# Outline: as §1
# [3] = test system: SW480; experiment: as above; conditions: 10 µM; treatment time 24 h; reporter: 7TFP
# Outline: as §1
# [4] = test system: DLD1; experiment: TCF/Wnt firefly luciferase reporter signal relative to plate median (fraction of plate median); higher = higher Wnt reporter signal; conditions: 10 µM, treatment time 24 h
# Outline: as §1
# [5] = test system: HCT116; experiment: as above; conditions: 10 µM; treatment time 24 h; reporter: TCF4/Wnt
# Outline: as §1
# [6] = test system: SW480; experiment: as above; conditions: 10 µM; treatment time 24 h; reporter: 7TFP
# Outline: as §1
SMILES,cell viability ([1]; reporter: 7TFP),cell viability ([1]; reporter: TCF4/Wnt),cell viability [2],cell viability [3],TCF/Wnt firefly luciferase reporter signal ([4]; reporter: 7TFP),TCF/Wnt firefly luciferase reporter signal ([4]; reporter: TCF4/Wnt),TCF/Wnt firefly luciferase reporter signal [5],TCF/Wnt firefly luciferase reporter signal [6]
COc1ccc2c(Oc3ccc(NC(=O)c4c(C)n(CC(C)(C)O)n(-c5ccccc5)c4=O)nc3)ccnc2c1,1.15 ± 0.19,1.01 ± 0.016,1.12,0.921 ± 0.08,0.92 ± 0.35,0.99 ± 0.057,1.22 ± 0.078,1.05 ± 0.078
CNC(=O)c1nn(C)c2c1C(C)(C)Cc1cnc(Nc3ccc(N4CCN(C)CC4)cc3)nc1-2,1.02 ± 0.2,0.941 ± 0.049,0.659 ± 0.18,1.14 ± 0.099,0.274 ± 0.088,0.3665 ± 0.0035,0.146 ± 0.022,0.845 ± 0.096
COC(=O)c1ccc2c(C(=Nc3ccc(N(C)C(=O)CN4CCN(C)CC4)cc3)c3ccccc3)c(O)[nH]c2c1 [BIBF1120 (Vargatef)],1.21 ± 0.18,1.04 ± 0.014,1.06 ± 0.028,1.125 ± 0.0071,1.35 ± 0.035,1.03 ± 0.18,0.749 ± 0.54,0.895 ± 0.53
COc1cc2ncnc(Nc3ccc(F)c(Cl)c3)c2cc1OCCCN1CCOCC1 [Gefitinib (Iressa)],0.913 ± 0.069,0.968 ± 0.021,0.961 ± 0.052,0.917 ± 0.03,1.005 ± 0.0071,0.812 ± 0.18,0.76 ± 0.24,1.02 ± 0.039
COc1ccc2c3n(c(=NC(=O)c4cccnc4)nc2c1OC)CCN3,1.005 ± 0.0071,0.944 ± 0.026,0.958 ± 0.028,1.04 ± 0.042,0.858 ± 0.13,1.05 ± 0.1,1.12 ± 0.13,0.67 ± 0.33
COc1cc2ncnc(Nc3cccc(Cl)c3)c2cc1OC [AG-1478 (Tyrphostin AG-1478)],0.949 ± 0.059,1 ± 0.053,1.12 ± 0.014,0.9395 ± 0.005,0.847 ± 0.03,0.75 ± 0.1,1.015 ± 0.0071,0.962 ± 0.054
O=c1cc(-c2cccc3c2Sc2ccccc2S3)oc(N2CCOCC2)c1,1.02 ± 0.1,0.999 ± 0.03,1.11 ± 0.035,0.875 ± 0.0042,1.42 ± 0.13,1.18 ± 0.13,1.6 ± 0.4,1.18 ± 0.13
Cc1ncc(-c2ccnc(Nc3ccc(S(C)(=O)=O)cc3)n2)n1C(C)C,1.25 ± 0.16,1.32 ± 0.099,0.766 ± 0.3,1.47 ± 0.05,0.499 ± 0.026,0.277 ± 0.063,0.156 ± 0.042,0.793 ± 0.035
O=C(NOCC1CC1)c1ccc(F)c(F)c1Nc1ccc(I)cc1Cl,1.19 ± 0.028,1.065 ± 0.0071,1.11 ± 0.028,1.1 ± 0.11,1.2 ± 0.042,1.04 ± 0.23,0.9945 ± 0.0078,1.16 ± 0.32
Cc1ccc([N+](=O)[O-])cc1S(=O)(=O)N(C)/N=C/c1cnc2ccc(Br)cn12,0.887 ± 0.097,1.07 ± 0.078,0.763 ± 0.23,1.13 ± 0.11,0.358 ± 0.074,0.239 ± 0.0014,0.155 ± 0.059,0.53 ± 0.24
C[C@H](NC(=O)/C(C#N)=C/c1cccc(Br)n1)c1ccccc1,0.579 ± 0.082,0.529 ± 0.0085,0.183 ± 0.0028,0.899 ± 0.0057,0.041 ± 0.011,0.057 ± 0.015,0.0323 ± 0.02,0.0234 ± 0.012
